# Measured values taken from PubChem BioAssay (NCATS).
# Inconclusive results are not listed. Calls of active or inactive are those of the source. Calls come from the whole dose curve; as a rule, active = well fitted curve in the direction sought with a large enough effect; inconclusive = small, poorly fitted or top-dose-only effect, or another doubt; inactive = no such curve, though single readings can be large or run the other way.
# Assay: qHTS for Inhibitors of the vitamin D receptor (VDR): Hit Validation using a Texas Red Assay (AID 602201)
# Details: VDR coregulator binding, Texas Red fluorescence polarization, agonist-bound VDR ligand-binding domain; series mostly up to 57.1 µM; activity, negative = inhibition: at the top concentration
# Summary of the method: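 Fluorescence polarization with 1.5 uM VDR-LBD, LG19078 and 7 nM Texas Red (final). After 2 hours at ambient temperature, read at Ex 595 nm/Em 615 nm.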
# % is set by controls: 0 for no effect and ±100 for the full control effect; potency is the fitted concentration of half-maximal effect.
SMILES,Potency,"activity, negative = inhibition"
CCSc1nnc(NC(=O)c2nc(S(=O)(=O)Cc3ccc(F)cc3)ncc2Cl)s1,3.16 µM (active),–
O=C(O)/C=C/C(=O)c1ccc2c(c1)NC(=O)CO2,–,2.2% (inactive)
O=[S@]1Oc2ccccc2-c2ccccc21,–,-14.3% (inactive)
CCOC(=O)N1C(=O)[C@@](CC)(c2ccccc2)N1C(=O)OCC,–,-14.9% (inactive)
CCN(CC)c1ccc(C=Nc2ccc(N(C)C)cc2)c(O)c1,–,-1.5% (inactive)
NC(=O)c1c(N)sc2c1CCCCC2,14.1 µM (active),–
C=CCOc1c(Br)cc(/C=C2/C(=O)ON=C2C)cc1OC,–,-6.68% (inactive)
COc1ccccc1N1C(=O)C=C(Sc2nc(C)cc(C)n2)C1=O,14.1 µM (active),–
CC(=O)N(C(C)=O)N1C(=O)C2C3c4ccccc4C(c4ccccc43)C2C1=O (stereo not drawn),–,-17.7% (inactive)
O=C(/C(=C/c1ccncc1)n1ccnc1)c1ccc(Cl)cc1Cl,14.1 µM (active),–
CCN1C(=O)/C(=C\C(=O)c2cccs2)c2cc(Br)ccc21,–,-13.2% (inactive)
CC(=O)C1=C(c2ccc(Br)cc2)C(=O)c2ccccc2C1=O,3.55 µM (active),–
CS(=O)(=O)c1nc(-c2ccccc2)cc(C(F)(F)F)n1,10 µM (active),–
CN1CCN(C(c2ccc(Br)cc2)c2cc(Cl)c3cccnc3c2O)CC1 (stereo not drawn),28.2 µM (active),–
O=[N+]([O-])c1c(Nc2ccc(O)cc2)cc(Cl)c2nonc12,3.16 µM (active),–
Cc1ccc(C=Nc2ccc(N(C)C)cc2)o1,20 µM (active),–
NC(=O)COc1ccc(/C=C2\C(=O)ON=C2c2ccccc2)cc1,25.1 µM (active),–
C#CCOc1c(Cl)cc(/C=C2/C(=O)ON=C2C)cc1OCC,15.8 µM (active),–
